Assay results taken from PubChem BioAssay.
Inconclusive results are not listed. Active and inactive are the calls of the source. Unless noted, cut-off not given; nearly all actives show AC50 up to about 26 µM.

Legend:
[1] = growth inhibition of DIPG glioma cells, dose response, cell-based, SU-DIPG-XVII, MIPE5.0, CellTiter-Glo, qHTS (AID 1347060); conditions: SU-DIPG-XVII viability, CellTiter-Glo ATP luminescence;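 on AC50: cells exposed to compound for 48 hours before viability readout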
[2] = growth inhibition of DIPG glioma cells, dose response, cell-based, SU-DIPG-XIII, MIPE5.0, CellTiter-Glo, qHTS (AID 1347064; cut-off not given, nearly all actives have AC50 up to about 23 µM;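 on AC50: cells exposed to compound for 48 hours before the viability read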); conditions: SU-DIPG-XIII viability, CellTiter-Glo ATP luminescence
[3] = viability loss in pontine glioma line – cell-based, SU-DIPG-XXV, MIPE5.0, CellTiter-Glo, qHTS, dose response (AID 1347065); conditions: CellTiter-Glo ATP luminescence;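 further: cells exposed to compound for 48 hours before ATP readout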
[4] = SU-DIPG-VI glioma cell viability, MIPE4.0 library, CellTiter-Glo luminescence, qHTS (AID 1347066; cut-off not given, nearly all actives have AC50 up to about 30 µM;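 further: cells exposed to compound for 48 hours before readout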); conditions: CellTiter-Glo ATP luminescence
[5] = JHH-DIPG-1 glioma cell viability, MIPE5.0 library, CellTiter-Glo luminescence, qHTS (AID 1347067); conditions: JHH-DIPG-1 glioma viability, CellTiter-Glo ATP luminescence;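 further: cells exposed to compound for 48 hours before readout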
[6] = SU-DIPG-XXV glioma cell viability, MIPE5.0 library, qHTS (AID 1347068; cut-off not given, nearly all actives have IC50 up to about 30 µM;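 on IC50: cells exposed to compound for 48 hours before viability readout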)
[7] = sensitizers of A549 cells to miR-34 induction, primary screen, imaging, A549 dox-inducible miR-34, nuclei and caspase counts (AID 1347080;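 active means compounds whose cell count with miR-34 switched on is under 0.7 times the count with it off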); conditions: A549 miR-34 inducible, Hoechst nuclei count, 48 h
[8] = modifiers of HSF1 nuclear foci, imaging, Selleck Cancer Library (AID 1347162; in the data active means plate-normalised HSF1 focus index below about 0.46); conditions: human cells, at 10 µM; SSMD: measured here: HSF1 foci SSMD mean; cell count: measured here: cell number; plate-normalised HSF1 focus index: stronger effect = lower value
[9] = survival rescue of mitochondrial mutant cells in low glucose, primary screen, MELAS cybrids, Rieske KO mouse fibroblasts, CellTiter-Glo (AID 1508586;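 active means mean z-score across replicates of 1.96 or higher in either the MELAS or the Rieske mutant cell line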;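 further: z relative to plate mean and SD of compound and empty wells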)
[10] = ovarian cancer cell viability with rucaparib, profiling panel, oncology-focused library, rucaparib conditional (AID 1508598;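 active means normalized viability below 100% at a tested concentration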); conditions: patient-derived ovarian cancer cells, CellTiter-Glo viability, 144 h, stronger effect = lower value
[11] = stronger effect = lower value, cell number ratio, induced over uninduced
[12] = measured here: relative caspase fold change +Dox/-Dox
[13] = measured here: total cells with miR-34 induction, stronger effect = lower value
[14] = measured here: total cells without miR-34 induction
[15] = MELAS cybrid survival, CellTiter-Glo 48 h, stronger effect = higher value
[16] = Rieske KO mouse fibroblast survival, CellTiter-Glo 72 h

Structure (SMILES): CN1CCN(c2cccc(Nc3nc4c(-c5ccc(S(C)(=O)=O)cc5)cccn4n3)c2)CC1
- AC50 [1]: 16.6 µM (active)
- AC50 [2]: 16.6 µM (active)
- AC50 [3]: 11.8 µM (active)
- AC50 [4]: 23.5 µM (active)
- AC50 [5]: 20.9 µM (active)
- IC50 [6]: 11.8 µM (active)
- fold change [7, 11]: 0.892 (inactive)
- fold change [7, 12]: 0.496
- cell count [7, 13]: 5770
- cell count [7, 14]: 6470
- SSMD [8]: -2.58
- cell count [8]: 6270
- plate-normalised HSF1 focus index [8]: 0.914 (inactive)
- z-score [9, 15]: -0.221 (inactive)
- z-score [9, 16]: 0.00545
- viability ([10]; at 0.000305 µM, OCI-C5x cells, with rucaparib 10 µM, 100% = cells with rucaparib alone): 113% (inactive)
- viability ([10]; at 0.000305 µM, OCI-C5x cells, without rucaparib): 104% (inactive)
- viability ([10]; at 0.000305 µM, OCI-P5x cells, with rucaparib 20 µM, 100% = cells with rucaparib alone): 101% (inactive)
- viability ([10]; at 0.000305 µM, OCI-P5x cells, without rucaparib): 90.7% (active)
- viability ([10]; at 0.00122 µM, OCI-C5x cells, with rucaparib 10 µM, 100% = cells with rucaparib alone): 115% (inactive)
- viability ([10]; at 0.00122 µM, OCI-C5x cells, without rucaparib): 112% (inactive)
- viability ([10]; at 0.00122 µM, OCI-P5x cells, with rucaparib 20 µM, 100% = cells with rucaparib alone): 109% (inactive)
- viability ([10]; at 0.00122 µM, OCI-P5x cells, without rucaparib): 96.6% (active)
- viability ([10]; at 0.00488 µM, OCI-C5x cells, with rucaparib 10 µM, 100% = cells with rucaparib alone): 114% (inactive)
- viability ([10]; at 0.00488 µM, OCI-C5x cells, without rucaparib): 123% (inactive)
- viability ([10]; at 0.00488 µM, OCI-P5x cells, with rucaparib 20 µM, 100% = cells with rucaparib alone): 107% (inactive)
- viability ([10]; at 0.00488 µM, OCI-P5x cells, without rucaparib): 104% (inactive)
- viability ([10]; at 0.0195 µM, OCI-C5x cells, with rucaparib 10 µM, 100% = cells with rucaparib alone): 115% (inactive)
- viability ([10]; at 0.0195 µM, OCI-C5x cells, without rucaparib): 125% (inactive)
- viability ([10]; at 0.0195 µM, OCI-P5x cells, with rucaparib 20 µM, 100% = cells with rucaparib alone): 117% (inactive)
- viability ([10]; at 0.0195 µM, OCI-P5x cells, without rucaparib): 107% (inactive)
- viability ([10]; at 0.0781 µM, OCI-C5x cells, with rucaparib 10 µM, 100% = cells with rucaparib alone): 114% (inactive)
- viability ([10]; at 0.0781 µM, OCI-C5x cells, without rucaparib): 129% (inactive)
- viability ([10]; at 0.0781 µM, OCI-P5x cells, with rucaparib 20 µM, 100% = cells with rucaparib alone): 112% (inactive)
- viability ([10]; at 0.0781 µM, OCI-P5x cells, without rucaparib): 99.2% (active)
- viability ([10]; at 0.313 µM, OCI-C5x cells, with rucaparib 10 µM, 100% = cells with rucaparib alone): 113% (inactive)
- viability ([10]; at 0.313 µM, OCI-C5x cells, without rucaparib): 128% (inactive)
- viability ([10]; at 0.313 µM, OCI-P5x cells, with rucaparib 20 µM, 100% = cells with rucaparib alone): 115% (inactive)
- viability ([10]; at 0.313 µM, OCI-P5x cells, without rucaparib): 111% (inactive)
- viability ([10]; at 1.25 µM, OCI-C5x cells, with rucaparib 10 µM, 100% = cells with rucaparib alone): 115% (inactive)
- viability ([10]; at 1.25 µM, OCI-C5x cells, without rucaparib): 138% (inactive)
- viability ([10]; at 1.25 µM, OCI-P5x cells, with rucaparib 20 µM, 100% = cells with rucaparib alone): 112% (inactive)
- viability ([10]; at 1.25 µM, OCI-P5x cells, without rucaparib): 111% (inactive)
- viability ([10]; at 5 µM, OCI-C5x cells, with rucaparib 10 µM, 100% = cells with rucaparib alone): 110% (inactive)
- viability ([10]; at 5 µM, OCI-C5x cells, without rucaparib): 206% (inactive)
- viability ([10]; at 5 µM, OCI-P5x cells, with rucaparib 20 µM, 100% = cells with rucaparib alone): 45% (active)
- viability ([10]; at 5 µM, OCI-P5x cells, without rucaparib): 77.6% (active)

Structure (SMILES): Cc1cc(-c2ccc(CC(=O)Nc3ccc(-c4cccnc4)cc3)cc2)ccn1
- outcome [1]: inactive
- outcome [2]: inactive
- outcome [3]: inactive
- outcome [4]: inactive
- outcome [5]: inactive
- outcome [6]: inactive
- fold change [7, 11]: 0.957 (inactive)
- fold change [7, 12]: 0.839
- cell count [7, 13]: 7810
- cell count [7, 14]: 8160
- z-score [9, 15]: -0.327 (inactive)
- z-score [9, 16]: -0.153

Structure (SMILES): Nc1nc2cc(-c3ccc4ncc(C(=O)N5CCOCC5)n4c3)ccc2o1
- AC50 [1]: 18.6 µM (active)
- AC50 [2]: 14.8 µM (active)
- AC50 [3]: 9.34 µM (active)
- AC50 [5]: 10.5 µM (active)

Structure (SMILES): CCc1cc2c(c(OCC(F)(F)F)c(C(=O)NC3CCN(C(=O)CO)CC3)n2C)c(=O)n1CC(=O)c1ccccc1
- outcome [1]: inactive
- outcome [2]: inactive
- outcome [3]: inactive
- outcome [5]: inactive

Structure (SMILES): CC(C)n1ncnc1-c1cn2c(n1)-c1ccc(O[C@@H](C)C(N)=O)cc1OCC2
- AC50 [1]: 1.32 µM (active)
- AC50 [2]: 1.05 µM (active)
- AC50 [3]: 0.59 µM (active)

Structure (SMILES): COc1ccc(S(=O)(=O)NCc2ccc(C(=O)NCCc3ccc(Cl)cn3)cc2)cc1
- outcome [1]: inactive
- outcome [2]: inactive
- outcome [3]: inactive
- outcome [5]: inactive

Structure (SMILES): Cc1cc(-c2cc(OC(=O)c3ccccc3)ccc2Cl)cc2nnc(Nc3ccc(OCCN4CCCC4)cc3)nc12
- AC50 [1]: 5.12 µM (active)
- AC50 [2]: 7.23 µM (active)
- AC50 [3]: 5.12 µM (active)
- AC50 [5]: 5.12 µM (active)

Structure (SMILES): O=C(NCc1ccc(S(=O)(=O)c2cccc(C(F)(F)F)c2)cc1)c1cnc2[nH]ncc2c1
- AC50 [1]: 0.0263 µM (active)
- AC50 [2]: 0.0118 µM (active)
- AC50 [3]: 0.0166 µM (active)
- AC50 [5]: 0.0148 µM (active)

Structure (SMILES): CN1C/C=C/CCOc2cccc(c2)-c2ccnc(n2)Nc2cccc(c2)C1
- AC50 [1]: 0.0833 µM (active)
- AC50 [2]: 0.132 µM (active)
- AC50 [3]: 0.0934 µM (active)
- AC50 [5]: 0.166 µM (active)

Structure (SMILES): CN(C)C1CCN(C(=O)c2ccc(NC(=O)Nc3ccc(-c4nc(N5CCOCC5)nc(N5CCOCC5)n4)cc3)cc2)CC1
- AC50 [1]: 0.332 µM (active)
- AC50 [2]: 0.833 µM (active)
- AC50 [3]: 0.295 µM (active)
- AC50 [5]: 0.417 µM (active)
- IC50 [6]: 0.742 µM (active)

Structure (SMILES): COc1ccc(-c2cc(C(O)C3CCCCN3)c3ccccc3n2)cc1 (stereo not given)
- AC50 [1]: 20.9 µM (active)
- AC50 [2]: 16.6 µM (active)
- AC50 [3]: 29.5 µM (active)
- AC50 [5]: 7.42 µM (active)

Structure (SMILES): CN[C@@H](C)C(=O)N[C@H](C(=O)N1CCC[C@H]1C(=O)Nc1sc(-c2ncco2)nc1-c1ccccc1)C1CCCCC1
- outcome [1]: inactive
- outcome [2]: inactive
- outcome [3]: inactive
- outcome [5]: inactive
- outcome [6]: inactive

Structure (SMILES): CCN(CC)CCNC(=O)c1c(C)[nH]c(/C=C2/C(=O)Nc3ccc(-c4csc(-c5ccccc5)n4)cc32)c1C
- AC50 [1]: 3.32 µM (active)
- AC50 [2]: 2.95 µM (active)
- AC50 [3]: 4.68 µM (active)
- AC50 [5]: 2.95 µM (active)

Structure (SMILES): COc1cccc2c1c(O)c(C(=O)N(C)c1ccc(C(F)(F)F)cc1)c(=O)n2C
- outcome [1]: inactive
- outcome [2]: inactive
- outcome [3]: inactive
- outcome [5]: inactive

Structure (SMILES): COc1cc(OC)cc(N2CCN(C(=O)Nc3nc4cc(F)ccc4nc3OC)CC2)c1
- AC50 [1]: 0.833 µM (active)
- AC50 [2]: 2.63 µM (active)
- AC50 [3]: 1.48 µM (active)
- AC50 [5]: 1.32 µM (active)

Structure (SMILES): Cc1ccc(NC(=O)c2ccc3c(c2)OCCO3)cc1NC(=O)c1ccc2nc(OCCN3CCCC3)ccc2c1
- AC50 [1]: 0.129 µM (active)
- AC50 [2]: 0.229 µM (active)
- AC50 [3]: 0.0645 µM (active)
- AC50 [5]: 0.204 µM (active)

Structure (SMILES): CCCc1cc(C(=O)N[C@H](Cc2ccc(-c3cccc(OC(F)(F)F)c3)nc2)C(=O)N[C@@H]2CCNC2)sc1C
- AC50 [1]: 23.5 µM (active)
- AC50 [2]: 16.6 µM (active)
- AC50 [3]: 20.9 µM (active)
- AC50 [5]: 10.5 µM (active)
